According to PubChem BioAssay:
Measured potencies and affinities stand elsewhere. The source made the active and inactive calls. The limit is not given here; nearly all actives have IC50 up to about 0.98 µM.

What follows are compounds tested against Calcium-dependent protein kinase 1 (Plasmodium falciparum (isolate 3D7)) (UniProt P62344) (assay: PfCDPK1 kinase inhibitors, biochemical, TCAMS library (AID 1159585;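 also: inhibitors leave more ATP so luminescence rises with inhibition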)). Settings: recombinant PfCDPK1, Kinase-Glo ATP depletion luminescence.
Chain of Calcium-dependent protein kinase 1 (Plasmodium falciparum (isolate 3D7)) (P62344 whole entry, looked up): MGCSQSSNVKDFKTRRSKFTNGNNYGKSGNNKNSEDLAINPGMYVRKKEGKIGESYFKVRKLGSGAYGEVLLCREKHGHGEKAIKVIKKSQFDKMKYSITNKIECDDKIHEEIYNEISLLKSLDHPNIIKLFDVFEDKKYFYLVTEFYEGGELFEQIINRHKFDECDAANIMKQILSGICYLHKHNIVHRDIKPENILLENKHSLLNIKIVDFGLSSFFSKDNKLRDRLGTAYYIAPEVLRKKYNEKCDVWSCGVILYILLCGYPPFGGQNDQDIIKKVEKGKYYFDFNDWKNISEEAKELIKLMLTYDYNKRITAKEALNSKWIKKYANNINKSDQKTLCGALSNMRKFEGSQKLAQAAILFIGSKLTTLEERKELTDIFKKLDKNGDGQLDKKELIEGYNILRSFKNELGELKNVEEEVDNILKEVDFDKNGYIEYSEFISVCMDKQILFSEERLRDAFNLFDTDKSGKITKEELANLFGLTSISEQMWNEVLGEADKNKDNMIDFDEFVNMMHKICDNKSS

outcome, inactive:
C=CCN1Cc2c(O)cccc2C(c2ccc(O)c(O)c2)C1 (configuration not stated)
COc1cc(C(C)C)ccc1N1CCN(CCCCNC(=O)c2ccc(NC(=O)c3ccc(Cl)cc3)cc2)CC1
CCCNS(=O)(=O)c1ccc(NC(=O)C(C)Oc2ccc([N+](=O)[O-])cc2)cc1 (configuration not stated)
CC(C)CN1CCCN(Cc2cccc(NC(=O)c3ccc(Cl)c(Cl)c3)c2)CC1
COc1ccccc1C(=O)N1CCN(Cc2cccs2)CC1
Cc1ccc(CNC(=O)[C@H](CC(C)C)Nc2cc(C)nc(NCc3ccccc3C)n2)cc1
CCC[C@]1(C)CSc2ccccc2[C@@H](c2ccccc2)N1
COc1ccc(-c2cccc(NC(=O)c3cccc(Cl)c3)c2)cc1CNC(C)C
CCn1c(Sc2ccc(C#N)c([N+](=O)[O-])c2)nnc1-c1cc(OC)cc(OC)c1
CC1(C)N=C(N)N=C(N)N1OCCSCCON1C(N)=NC(N)=NC1(C)C
Cc1ccc(S(=O)(=O)N2CCN(C(=O)c3cc(-c4ccccc4)n[nH]3)CC2)cc1
CN(C)CCNCc1ccc(-c2cccc(-c3nc4ccccc4[nH]3)c2)cc1
COc1cc(NC(=O)c2c(-c3c(F)cccc3Cl)noc2C)c(OC)cc1Cl
Cc1occc1C(=O)Nc1nc(-c2ccccn2)nc2ccsc12
COc1ccc(NCCCNc2ccnc3ccccc23)cc1
c1ccc(CN2CCN(c3cc(-c4cncc(-c5ccccc5)c4)nc(-c4ccccc4)n3)CC2)cc1
O=C(Nc1ccccc1)c1ccc(-c2cc3ccncc3cc2OC2CCNCC2)s1
